# Hits are enriched below; roughly 2.8% of the tested compounds scored in any of these assays.
# Pol kappa inh = blocks human DNA polymerase kappa activity | Q9UBT6 | purified Pol kappa, fluorescent DNA synthesis assay, 10 min | Potency, µM (top dose mostly 107 µM), without a hit: top-dose activity, negative = inhibition, most hits filed as inhibitors | 400,000 tested, 0.53% active; note: potency is the fitted concentration of half-maximal effect; % is set by controls: 0 for no effect and ±100 for the full control effect
#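 First, compounds were pin-transferred onto 10 nM Pol kappa. After 15 min at room temperature, substrate was added to 50 nM final. Fluorescence was then measured kinetically at 0 and 10 min.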
# PI5P4K alpha inh = blocks human PI5P4K alpha kinase activity | max response, % | 330,000 tested, 1.2% active | AID 652105 | PI5P4Kalpha enzyme, ADP-Glo luminescence, 60 min; active compounds read low | P48426; active = max response of -50% or lower; inconclusive = between -30% and -50%; inactive = -30% or higher; note: value at the top dose of about 77 µM; % is set by controls: 0 for no effect and ±100 for the full control effect
#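 Controls without substrate or without enzyme flank wells where PI5P4Kalpha converts substrate using 5 microM ATP (final). Incubation lasts 60 minutes at room temperature; ADP formed is read by ADP-Glo luminescence.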
# POLH inh = inhibitors of human DNA polymerase eta. Q9Y253. recombinant Pol eta, fluorescent DNA replication assay. Potency, µM (top dose mostly 114 µM), without a hit: at the highest dose activity change, negative = inhibition, most hits filed as inhibitors. 390,000 tested, 1.2% active; note: potency is the fitted concentration of half-maximal effect; % is set by controls: 0 for no effect and ±100 for the full control effect
# Target sequence (Q9Y253 whole entry, looked up): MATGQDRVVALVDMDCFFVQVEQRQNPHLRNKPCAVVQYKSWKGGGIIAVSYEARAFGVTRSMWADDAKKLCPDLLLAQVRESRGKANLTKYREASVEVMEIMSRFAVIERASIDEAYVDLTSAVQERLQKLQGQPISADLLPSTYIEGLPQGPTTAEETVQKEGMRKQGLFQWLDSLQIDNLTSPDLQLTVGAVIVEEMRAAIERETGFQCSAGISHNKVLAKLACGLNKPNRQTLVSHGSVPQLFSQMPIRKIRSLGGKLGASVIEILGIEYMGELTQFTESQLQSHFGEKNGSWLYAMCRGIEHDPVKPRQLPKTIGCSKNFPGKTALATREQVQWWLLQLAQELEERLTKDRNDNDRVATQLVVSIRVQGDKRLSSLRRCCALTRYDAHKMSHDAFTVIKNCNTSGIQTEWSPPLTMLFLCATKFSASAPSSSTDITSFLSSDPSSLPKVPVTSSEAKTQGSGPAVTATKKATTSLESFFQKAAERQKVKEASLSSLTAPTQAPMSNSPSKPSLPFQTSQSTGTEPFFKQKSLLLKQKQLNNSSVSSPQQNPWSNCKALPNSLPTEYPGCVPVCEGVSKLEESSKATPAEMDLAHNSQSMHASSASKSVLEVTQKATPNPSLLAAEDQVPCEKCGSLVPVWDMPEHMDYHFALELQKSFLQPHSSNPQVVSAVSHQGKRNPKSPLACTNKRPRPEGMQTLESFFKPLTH
#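 Fluorescent replication assay: 50 nM final substrate added after a 15 min room-temperature compound preincubation with 10 nM enzyme. Signal taken at 0 min and again at 10 min.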
# POLB inh = inhibitors of human DNA polymerase beta; Potency, µM (highest dose often 114 µM), inactives show at the top dose activity change, negative = inhibition, usual class: inhibitors; P06746; Pol beta primer extension/strand displacement, fluorescence kinetic; 340,000 tested, 1.3% active; note: potency is the fitted concentration of half-maximal effect; % is set by controls: 0 for no effect and ±100 for the full control effect
#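 Homogeneous kinetic assay of primer extension and strand displacement by 10 nM Pol beta, preincubated 15 min at room temperature with compound before 50 nM substrate (final) was added. Read at 0 and 10 min; four-parameter Hill fit.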
# Pol iota inh = blocks human DNA polymerase iota activity | 390,000 tested, 1% active | Potency, µM (series often up to 115 µM), for the others: at the highest dose activity, negative = inhibition, actives largely listed as inhibitors | Pol iota fluorescent replication assay, 10 min | Q9UNA4 | AID 588590; note: potency is the fitted concentration of half-maximal effect
#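 Fluorescent replication assay read twice, at 0 min and 10 min after adding 50 nM (final) substrate. Enzyme (10 nM) and compounds were first incubated 15 min at room temperature; enzyme-free buffer wells were negative controls.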
# WRN inhibitor = blocks human WRN helicase; Q14191; WRN helicase unwinding, fluorescent forked duplex, kinetic; Potency, µM (series often up to 114 µM), for inactives: at the top dose activity change, negative = inhibition, hits mostly inhibitors; 360,000 tested, 0.46% active; note: potency is the fitted concentration of half-maximal effect; % is set by controls: 0 for no effect and ±100 for the full control effect; nearly all actives have a fitted effect of over 55% in size
#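 WRN at 20 nM final preincubated with compound 15 min at room temperature; reaction started with 100 nM fluorophore/quencher forked duplex oligonucleotide and 2 mM ATP final. Unwinding followed kinetically by red fluorescence (ex 525, em 598 nm).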
# An asterisk follows results filed as active; ? = inconclusive; nt = no result given; [ ] = remark or other dose. Unless noted, calls come from the whole dose curve; as a rule, active = well fitted curve in the direction sought with a large enough effect; inconclusive = small, poorly fitted or top-dose-only effect, or another doubt; inactive = no such curve, though single readings can be large; an effect the other way counts as inactive or inconclusive.
SMILES,Pol kappa inh,PI5P4K alpha inh,POLH inh,POLB inh,Pol iota inh,WRN inhibitor
COc1ccccc1NC(=O)CCSCCC(=O)Nc1ccccc1OC,-23%,-23,?,56µM*,-12%,-13%
Nc1sccc1C(=O)NCc1ccccc1,nt,-11,nt,nt,nt,-12%
N#CC1=C2SCN(C3CCCCC3)CN2C(=O)CC1c1ccc(Br)cc1 (stereo unspecified),-29%,nt,?,?,20µM*,nt
COc1ccc(S(=O)(=O)N(CCO)c2ccccc2CN(C)C/C=C/c2ccc(Cl)cc2)cc1,0%[19.4 µM],nt,nt,nt,nt,nt
Cc1ccc(NC(=O)c2ccccc2)cc1-n1cnnn1,-4%,1,-14%,32µM*,26%,8%
CCOc1cc(/C=C2\SC(=Nc3ccc(CC)cc3)NC2=O)ccc1OCC(=O)O,-35%,-91*,0%,?,?,?
CCN1/C(=C/c2cc[n+](C)cc2)C=Cc2cc(C)ccc21,-20%,5,?,22µM*,?,-21%[57.1 µM]
Cc1ccc(S/C=C\C(=O)c2ccccc2)cc1,-23%,nt,-14%,21%,79µM*,-15%
COc1ccccc1CCNC(=O)Cc1c(C)c2c(O)cc(C)cc2oc1=O,6%,nt,-24%,-2%,12%,nt
Cc1ccc(C(=O)N[C@@H](C)CN2C3=NC[C@H](C)N3C[C@H]2Cc2ccc(O)cc2)cc1Br,nt,nt,nt,-23%,nt,nt
CC(=O)c1ccc(N2CCN(C(=O)C3CCN(S(=O)(=O)c4ccc(Br)s4)CC3)CC2)cc1,13%,nt,-9%,10%,4%,nt
NC(CSC(c1ccccc1)(c1ccccc1)c1cccc2ccccc12)C(=O)O (stereo unspecified),?,?,20µM*,nt,?,?
COc1ccc(Cn2c3nc4ccccc4nc3c3c(=O)n(Cc4ccco4)c(C)nc32)cc1,nt,nt,nt,10µM*,nt,nt
Cc1cc(C(=O)COC(=O)c2ccco2)c(C)n1Cc1ccco1,?,-55*,?,-13%,?,-14%
CCC1CCCCN1S(=O)(=O)c1ccc2[nH]c(=O)ccc2c1 (stereo unspecified),-24%,?,50µM*,35µM*,?,-11%[11.6 µM]
CCOC(=O)CCCC(=O)N1CCN(/[N+]([O-])=N/Oc2ccc([N+](=O)[O-])cc2[N+](=O)[O-])CC1,5%,nt,nt,nt,?,nt
Cc1nc2ccccn2c1C(=O)N/N=C/c1ccc([N+](=O)[O-])cc1,5%,2,-15%,0%,22%,3%
Cc1ccc(/C=N/NC(=O)c2cc(-c3ccncc3)nc3ccccc23)o1,-7%,-22,-4%,1%,23%,2%
COc1ccccc1NC(=O)CN1CC(=O)Nc2ccccc21,-1%,-6,-9%,2%,71%,3%
CC(C)CNC1=CC(=O)CC(c2ccco2)C1 (stereo unspecified),?,-22,?,28µM*,28µM*,-21%
S=C1NC(c2ccccc2)N2C(=S)NC(c3ccccc3)N12 (stereo unspecified),-4%,-81*,-15%,-19%,-1%,-4%
CCc1cccc2c1NC(=O)[C@]21[C@@H]2C(=O)N(Cc3ccccc3)C(=O)[C@@H]2[C@@H]2CCCN21,-18%,-52*,22µM*,?,?,-12%[57.1 µM]
C=C1C=C(C)n2ncc(C(=O)Nc3cccc(C(=O)Nc4cccc(C(F)(F)F)c4)c3)c2N1,-10%,nt,nt,nt,7%,nt
O=c1[nH]c(/C=C/c2ccccc2)c([N+](=O)[O-])c(=O)[nH]1,-6%,-76*,?,?,?,-26%
Cc1nc2ccc(S(=O)(=O)CCC(=O)Nc3ccc(C)c(C)c3)cc2s1,?,nt,-6%,3%,?,nt
SMILES,Pol kappa inh,PI5P4K alpha inh,POLH inh,POLB inh,Pol iota inh,WRN inhibitor
CCOC(=O)NC1(Nc2cccc(Cl)c2)Oc2ccccc2O1,?,0,-11%,4%,25µM*,-17%
CC(=O)N1CCCc2cc(S(=O)(=O)N3CCC(C(=O)NCc4ccccc4Cl)CC3)ccc21,-1%[60.1 µM],nt,-17%,7%,-5%,nt
COc1c2c(c(CCC(=O)O)c3c1C=CC(C)(C)O3)OC(C)(C)C=C2,-29%,1,18µM*,nt,?,-16%
Cn1c(-c2cnn(-c3ccccc3)c2-n2cccc2)n[nH]c1=S,2%,-6,-1%,-13%,7%,1%
O=C(O)c1cc(N=Nc2ccc(-c3ccc(N=Nc4ccc(O)c(C(=O)O)c4)cc3)cc2)ccc1O,6µM*,nt,nt,nt,nt,nt
Cc1nn2c(=S)[nH]nc2[nH]c1=O,3%,-53*,-13%,0%,23%,?
COc1ccc(NC(=O)c2cc(-c3ccccc3Cl)on2)cc1OC,?,3,-4%,16%,79µM*,-23%
COc1ccccc1C(=O)Nc1ncc2c(n1)CC(c1ccco1)CC2=O (stereo unspecified),-34%,nt,-16%,40µM*,56µM*,-6%[11.6 µM]
COc1cccc(/C=N/NC(=O)C(C)Cn2cnc3ccccc32)c1 (stereo unspecified),17%,-1,-17%,-1%,12%,-2%
CC(C)c1nn2c(=O)cc(COC(=O)c3cccc(NC(=O)c4cccs4)c3)nc2s1,0%[60.1 µM],nt,-21%,0%,-6%,nt
c1coc(-c2nnc(-c3ccco3)nn2)c1,18µM*,-79*,8.9µM*,7.9µM*,?,20µM*
CC1CCCC(C)N1/N=C/c1ccc(O)c(O)c1 (stereo unspecified),40µM*,?,?,2.2µM*,?,-4%[11.6 µM]
Cc1[nH]c(=O)c(C(=O)/C=C/c2ccccc2F)c2c1CCCC2,-9%,nt,?,-1%,18µM*,-8%
O=S(=O)(c1cccc(-c2n[nH]c(=S)o2)c1)N1CCOCC1,-16%,-73*,-7%,0%,24%,-12%
Cc1cc(/C=C2/C(=N)N3C(=NC2=O)SN=C3S(C)(=O)=O)c(C)n1-c1ccc(F)cc1,?,-64*,?,-13%,-7%,-11%
c1ccc(N2CCN(c3ncnc4[nH]ncc34)CC2)cc1,-5%[60.1 µM],nt,13%,1%,-4%,nt
COC(=O)COc1ccc(C(C2C(=O)CC(C)(C)CC2=O)C2C(=O)CC(C)(C)CC2=O)cc1,0%,-5,-15%,6%,-6%,0%
CCOc1ccc(/C=N/NC(=O)c2cc(-c3ccco3)nc3ccccc23)cc1,-4%,?,-7%,15%,?,-14%
